The supplement of paper PMC3334620
In all, about 33,000 sequences were measured (“E-score (-0.5 to 0.5)”: median about -0.056, highest 2% from about 0.38 on). The list comes from a sample in which the highest values are over-represented; it also holds similar and randomly drawn sequences.

These sequences were tested against Stb4 (UniProt P50104) (assay: PBM E-score (8-mer binding enrichment) (E-score (-0.5 to 0.5)); higher = stronger / more preferred TF binding). Details: protein concentration: 200 nM; construct: GST-DNA-binding domain.
In short: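 Universal all-10-mer Agilent arrays, double-stranded by primer extension on fresh or once-stripped slides, were probed with about 100-200 nM GST-tagged yeast transcription factors made by PURExpress. Fluorescent anti-GST detected bound protein, and masliner normalised the scans. E-scores from the Universal PBM Analysis Suite were given to each ungapped eight-base word pooled with its reverse complement.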

UniProt P50104, sequence (P50104 whole entry, the tested form may be a part): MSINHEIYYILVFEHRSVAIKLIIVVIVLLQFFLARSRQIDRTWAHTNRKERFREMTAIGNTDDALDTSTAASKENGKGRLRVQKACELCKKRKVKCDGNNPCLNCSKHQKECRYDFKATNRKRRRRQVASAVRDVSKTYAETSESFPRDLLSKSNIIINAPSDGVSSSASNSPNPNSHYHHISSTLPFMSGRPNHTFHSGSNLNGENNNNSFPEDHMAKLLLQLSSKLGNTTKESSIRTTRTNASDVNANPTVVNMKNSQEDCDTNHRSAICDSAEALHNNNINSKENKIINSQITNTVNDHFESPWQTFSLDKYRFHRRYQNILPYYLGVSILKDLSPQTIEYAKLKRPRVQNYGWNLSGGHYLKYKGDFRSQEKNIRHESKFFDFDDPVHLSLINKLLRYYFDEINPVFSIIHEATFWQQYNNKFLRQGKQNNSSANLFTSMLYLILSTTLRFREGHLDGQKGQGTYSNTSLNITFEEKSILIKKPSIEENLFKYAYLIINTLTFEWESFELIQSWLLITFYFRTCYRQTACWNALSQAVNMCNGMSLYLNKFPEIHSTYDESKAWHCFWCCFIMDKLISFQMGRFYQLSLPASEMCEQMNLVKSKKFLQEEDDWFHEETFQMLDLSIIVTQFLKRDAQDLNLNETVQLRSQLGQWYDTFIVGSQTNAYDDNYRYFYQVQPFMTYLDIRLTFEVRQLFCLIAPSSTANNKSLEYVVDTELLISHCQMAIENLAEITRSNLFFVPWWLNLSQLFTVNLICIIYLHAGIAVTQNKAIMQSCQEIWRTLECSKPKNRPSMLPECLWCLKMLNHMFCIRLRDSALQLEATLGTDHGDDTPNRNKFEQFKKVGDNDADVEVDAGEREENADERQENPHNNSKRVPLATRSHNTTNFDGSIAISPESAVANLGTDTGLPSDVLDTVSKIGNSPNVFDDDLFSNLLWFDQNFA

Row | Sequence | PBM E-score
1 | GCGCTGAC | -0.0933
2 | AGAGCAAC | -0.287
3 | ACGAATCG | 0.0102
4 | ACGAAACC | -0.0179
5 | ATCGGTTA | 0.368
6 | CTGGAGCA | -0.262
7 | CACCCCAC | 0.0245
8 | TTCGGAAA | 0.474
9 | GCGGCCGA | 0.217
10 | TAGTCGGA | 0.405
11 | CTCTCGAA | -0.356
12 | ATTGACGA | -0.138
13 | AGGAACTA | 0.0365
14 | AAGGTACG | -0.0106
15 | ATCGGCTA | 0.403
16 | AATCTTGC | -0.0133
17 | CAGGAAAA | -0.0586
18 | CGTTCCGA | 0.451
19 | CCGAACAG | 0.4
20 | AACATCGT | -0.0992
21 | ACGAGCCA | -0.307
22 | AGCCGGAG | 0.379
23 | TAATCCCA | -0.0875
24 | ATTACCCG | 0.416
25 | ATATTCGG | 0.399

Row | Sequence | PBM E-score
26 | AGCCGAGC | 0.448
27 | CGTTCAGC | -0.00077
28 | AGAGGGAT | -0.271
29 | GGCTCGTA | -0.0188
30 | TATCCTGA | -0.0875
31 | CAGAGGCC | -0.204
32 | AACGTCGC | -0.129
33 | CGGATCCA | 0.36
34 | AAGGGGTC | -0.176
35 | ATGCCTTC | -0.0568
36 | ACCGCAGG | 0.0861
37 | ACGAAAAG | -0.23
38 | CCGAGACC | 0.431
39 | GTCTAGAC | -0.342
40 | CGCCTCCC | -0.0433
41 | GATTCGCC | -0.0248
42 | ATCGCCCG | 0.152
43 | CAGGAACG | -0.144
44 | CCACGGGA | 0.223
45 | GATACCGA | 0.291
46 | GATTGCGC | -0.00733
47 | AACACCCC | 0.0426
48 | CTAGCCAA | -0.0164
49 | CACTCGGC | 0.402
50 | CCGGTCCA | 0.0504

Row | Sequence | PBM E-score
51 | GCATCTCA | -0.222
52 | ACTCGTCT | -0.126
53 | AAACCCGC | 0.246
54 | ATTAGTAA | 0.076
55 | AGTTAAAA | 0.045
56 | ACGAGTAC | -0.106
57 | ACCTTCGG | 0.404
58 | CCTCGGTA | 0.38
59 | CATTCGGA | 0.383
60 | GGCCCACC | 0.0688
61 | ACGGGAAG | 0.232
62 | ACCCTCGC | -0.131
63 | CTTCCGCA | 0.331
64 | CACCCTAA | -0.201
65 | AACATCCT | -0.0622
66 | CCGCAGTC | 0.112
67 | GCTATAGC | -0.096
68 | GATTCGTA | 0.0772
69 | GCACGGAC | 0.13
70 | AGTATCCA | 0.0731
71 | CGGACAGA | 0.129
72 | TTCCCGAA | 0.46
73 | GCATATGC | -0.173
74 | ACGAATAC | -0.0867
75 | GGTTGGTA | 1e-05

Row | Sequence | PBM E-score
76 | AGCTCGCC | -0.0787
77 | CATCCTAA | -0.079
78 | CGAGTAAA | 0.143
79 | ATCAAGGC | -0.111
80 | CCGACGGA | 0.404
81 | GAATACCC | 0.341
82 | ATCTCGCC | 0.0501
83 | AGAGAACT | -0.114
84 | CCCGAGGA | 0.388
85 | CGTCCGGC | 0.253
86 | GTAAGTAC | 0.00926
87 | CATCCGAC | 0.455
88 | TATTTCGA | 0.00011
89 | GTTCCGAA | 0.479
90 | CGGGCCCA | 0.11
91 | AATTCGAA | -0.191
92 | CCTTCTAA | -0.338
93 | CGGATAGA | 0.454
94 | AAGTTCGC | -0.187
95 | ATTAGAAT | -0.0347
96 | ACACCCGG | 0.331
97 | GTCGAGAC | 0.0445
98 | ATGGCAGC | -0.171
99 | TCTTCCAA | -0.0347
100 | CGGAACTC | 0.401

Row | Sequence | PBM E-score
101 | ATCTGACA | -0.0757
102 | GCCCACGC | -0.168
103 | ACAGACCT | 0.00106
104 | CACGAACA | -0.0987
105 | GTCCTCGA | -0.228
106 | CCCGGACA | 0.264
107 | ACGGATCA | 0.325
108 | CATCCGAA | 0.476
109 | TGCTAAAA | -0.205
110 | AGATGAAG | -0.0847
111 | CCGGAACG | 0.424
112 | GCTCGGGA | 0.464
113 | CAGCTCCA | -0.265
114 | AGGGATGG | -0.174
115 | GCGTCCGA | 0.282
116 | TAGTCGCA | -0.0285
117 | TGATTGCA | -0.0923
118 | ATACCCAA | -0.0395
119 | CTTCCGAA | 0.479
120 | CACTTCCG | 0.397
121 | CACATCCA | -0.0807
122 | CTCTGCCC | -0.215
123 | CGAAAACA | 0.123
124 | AGCTCATA | -0.0221
125 | CTCCGGGC | 0.131

Row | Sequence | PBM E-score
126 | ATATCGGC | 0.316
127 | CCCGCCAG | 0.0645
128 | CATGCCGA | 0.353
129 | AGATATGA | -0.0877
130 | ACGAAAAA | -0.189
131 | GATTTTAC | 0.0329
132 | AGTTTTCG | 0.152
133 | GCCGAAAA | 0.438
134 | ATCGGCGG | 0.327
135 | AAGCAGCT | -0.0723
136 | TAATCCTA | -0.00858
137 | CGCTCGCA | 0.104
138 | CAGTTCGC | -0.194
139 | ACCCGGAG | 0.373
140 | ATGCCGAA | 0.433
141 | GAACCGTA | 0.0316
142 | CCATTGGA | -0.213
143 | CCCTGTGC | -0.0934
144 | GAAGTTGA | -0.085
145 | GTCCGGAA | 0.373
146 | ATTCGGCG | 0.333
147 | AACTCATA | 0.148
148 | GGTCGGCA | 0.353
149 | ATATTCCG | 0.393
150 | AATCTATC | -0.0505

Row | Sequence | PBM E-score
151 | CAGATCCA | 0.0283
152 | CAGATCCG | 0.416
153 | TATTTTGA | -0.151
154 | CGAGCCGC | 0.328
155 | ATATAGCC | 0.183
156 | ACCCGACA | 0.402
157 | TGGCTAAA | 0.0298
158 | CCGGAATA | 0.347
159 | AAAACTTT | 0.0161
160 | GATTGAGA | -0.0336
161 | GCATCCTA | -0.163
162 | ATCCTCGG | 0.417
163 | AAGCCTAC | -0.253
164 | CTGGGAAA | -0.168
165 | ACTCTCGC | -0.0541
166 | AGGCCCGA | 0.233
167 | CGCCGAAG | 0.372
168 | ATCCGATG | 0.437
169 | AAGAAACG | -0.084
170 | GGGAACTA | 0.183
171 | CTGGACGC | -0.278
172 | GATCACCA | -0.056
